KLK7 zymogen act – activators of human kallikrein-7 zymogen; purified proKLK7, EDANS-DABCYL substrate fluorescence; 100% is mature enzyme control, 0% vehicle; activation, % at 7 µM; 0.9% of 370,000 active; AID 652039;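 active means activation above the mean of all tested compounds plus 3 SD, computed per campaign excluding outliers beyond control limits, cut at about 13% in these data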
ADAM10 inh – inhibitors of human ADAM10; recombinant ADAM10, EDANS/DABCYL FRET peptide cleavage, 3 h; AID 720582; 0.62% of 370,000 active; inhibition, % at 7 µM;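 active means inhibition above a per-campaign cutoff equal to the mean of compounds falling between control-based bounds plus 3 SD, cut at about 20% in these data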
ADAM17 inh – inhibitors of human ADAM17 | recombinant ADAM17, EDANS/DABCYL FRET peptide cleavage | inhibition, % at 6.95 µM | 0.83% of 370,000 active;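 active means inhibition above the mean of compounds lying between control limits plus 3 SD, set per campaign, cut at about 8.5% in these data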
NRP1-CendR mod – NRP-1/CendR interaction modulation | 0.85% of 360,000 active | FAM-RPARPAR peptide binding to NRP-1, fluorescence polarization | O14786 | inhibition, % at 25 µM;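 active means inhibition or corrected inhibition above about 18%, plus a signal ratio from 0.5 to 1.5, limit read from the data, passing the limit was not always enough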
sPLA2-III inh – Inhibits HGIII-sPLA2 liposome hydrolysis, primary screen; Q9NZ20; QFRET BODIPY PC-A2 liposome hydrolysis, fluorescence; inhibition, % at 12.2 µM; 0.56% of 370,000 active;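 active means inhibition above mean plus 3 SD of compounds lying within the high and low control bounds, cut at about 19% in these data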
Target sequence (Q9NZ20 whole entry, looked up): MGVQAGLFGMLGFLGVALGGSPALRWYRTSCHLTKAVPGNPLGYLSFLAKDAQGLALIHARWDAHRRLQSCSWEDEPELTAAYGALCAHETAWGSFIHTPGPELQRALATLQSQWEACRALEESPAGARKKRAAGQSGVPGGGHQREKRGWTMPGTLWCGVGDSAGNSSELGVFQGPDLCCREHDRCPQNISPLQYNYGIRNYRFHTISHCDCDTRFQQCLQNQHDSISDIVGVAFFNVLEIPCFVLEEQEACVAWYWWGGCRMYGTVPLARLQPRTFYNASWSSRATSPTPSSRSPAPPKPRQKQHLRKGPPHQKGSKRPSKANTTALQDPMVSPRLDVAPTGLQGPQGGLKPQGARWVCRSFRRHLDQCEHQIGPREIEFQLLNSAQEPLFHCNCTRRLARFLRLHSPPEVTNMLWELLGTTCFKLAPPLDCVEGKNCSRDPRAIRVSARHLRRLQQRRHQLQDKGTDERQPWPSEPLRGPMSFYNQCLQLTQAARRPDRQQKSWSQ
ADAM10 confirm – confirmation of inhibitors of human ADAM10 | inhibition, % at 6.95 µM | 1% of 2,100 active | ADAM10 QFRET peptide cleavage, EDANS fluorescence | shares compounds with ADAM10 inh;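 active means inhibition above about 20% chosen separately for each screening run, limit read from the data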
ADAM17 ctr – counter-screen for ADAM10 exosite inhibitors: inhibitors of human ADAM17. shares compounds with ADAM10 inh. ADAM17 QFRET peptide cleavage, EDANS fluorescence. inhibition, % at 6.95 µM. 0.5% of 2,100 active;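 active means mean triplicate inhibition above the solvent-only control wells' mean plus 3 SD, cut at about 12% in these data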
ADAM10 counter – counter-screen for ADAM17 exosite inhibitors: inhibitors of human ADAM10; shares compounds with ADAM17 inh; recombinant ADAM10, EDANS/DABCYL FRET peptide cleavage, 3 h; inhibition, % at 6.95 µM; 47% of 2,900 active;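 active means mean inhibition over the triplicate runs exceeds the activity threshold set in the earlier primary screen, cut at about 20% in these data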
ADAM17 confirm – human ADAM17 inhibition, confirmation; shares compounds with ADAM17 inh; recombinant ADAM17, EDANS/DABCYL QFRET peptide cleavage; inhibition, % at 6.95 µM; 65% of 2,900 active; AID 743257;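 active means mean inhibition across replicates above the hit cutoff set in the primary screen, cut at about 8.5% in these data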
Numbers stand for hits; 0 = inactive; - = no result given. Most compounds without a hit are left out; they make up all but 3.4% or so of the library.

SMILES | KLK7 zymogen act | ADAM10 inh | ADAM17 inh | NRP1-CendR mod | sPLA2-III inh | ADAM10 confirm | ADAM17 ctr | ADAM10 counter | ADAM17 confirm
Cc1ccc(S(=O)(=O)N(Cc2ccc(Cl)cc2)c2ccccc2C(=O)NCc2ccco2)cc1 | 0 | 22 | 11 | 0 | 0 | 0 | 0 | 0 | 12
O=C(NC1=NC2(C=C3CCCCC3n3c(=O)n(-c4ccccc4)c(=O)n32)CN1CC1CC1)c1ccccc1 (centres undefined) | 0 | 0 | 0 | - | 0 | - | - | - | -
NC(Cc1ccccc1)c1csc(Nc2nncc3ccccc23)n1 (centres undefined) | 0 | 0 | 0 | 0 | 0 | - | - | - | -
Cc1cccc(-n2cc(CN(C)Cc3nccn3C)c(-c3cccc(F)c3)n2)c1 | 0 | 24 | 11 | 0 | 0 | 0 | 0 | 0 | 10
CC(C)C[C@H](NC(=O)c1nc[nH]c1C(=O)NCc1ccccc1)C(=O)OCc1ccccc1 | 0 | 25 | 10 | 0 | 0 | 0 | 0 | 35 | 16
Cc1ccc(NC(=O)Cn2nnc(-c3ccccc3F)n2)cc1C | 0 | 0 | 0 | - | 0 | - | - | - | -
O=S(=O)(c1ccc(Cl)s1)N1CCC(c2nc3ccccc3o2)CC1 | 0 | 0 | 0 | - | 0 | - | - | - | -
Cc1ccc2oc(=O)cc(CN3CC(C)OC(C)C3)c2c1 (centres undefined) | 0 | 0 | 0 | 0 | 0 | - | - | - | -
CC(C)C[C@H](NC(=O)c1nc[nH]c1C(=O)NCc1ccc(CNC(=O)OC(C)(C)C)cc1)C(=O)OC(C)(C)C | 0 | 24 | 16 | 0 | 0 | 0 | 0 | 52 | 25
O=S(=O)(NC1c2cccc3cccc(c23)C1Sc1ncccn1)c1ccc(Cl)cc1 (centres undefined) | 0 | 25 | 9.7 | 0 | 0 | 0 | 0 | 28 | 14
Cc1ccc2c(c1)c1c3n2CCN(CC(O)CNC(C)C)C3CCC1 (centres undefined) | 0 | 0 | 0 | 0 | 0 | - | - | - | -
O=C(CNC(=O)c1[nH]cnc1C(=O)N[C@@H](Cc1ccccc1)C(=O)OCc1ccccc1)OCc1ccccc1 | 0 | 22 | 8.8 | 0 | 0 | 0 | 0 | 25 | 15
NC(=O)c1ccnc2c(O)cccc12 | 0 | 0 | 0 | 0 | 0 | - | - | - | -
CN1C(C(=O)Nc2ccc(OC(F)(F)F)cc2)=CC(c2cccs2)=NS1(=O)=O | 0 | 26 | 13 | 0 | 0 | 0 | 0 | 22 | 16
CCc1nc2ccc(C(=O)Nc3cccc(OC)c3)cn2c1N(CC)Cc1cccc(Br)c1 | 0 | 22 | 11 | 0 | 0 | 0 | 0 | 27 | 12
CC(C)C(=O)Nc1nnc(-c2ccccc2)o1 | 0 | 0 | 0 | 0 | 0 | - | - | - | -
COC(=O)Nc1ccc(S(=O)(=O)N2CCC(Cc3ccccc3)CC2)cc1 | 0 | 20 | 11 | 0 | 0 | 0 | 0 | 35 | 14
COc1ccccc1NC(=O)c1c(Nc2ccccc2C)sc(C(=O)Nc2cccc(Cl)c2)c1N | 0 | 21 | 10 | 0 | 0 | 28 | 0 | 0 | 14
OC(c1ccccc1)c1nc(-c2csc3ccccc23)cs1 (centres undefined) | 0 | 33 | 16 | 0 | 0 | 0 | 0 | 30 | 16
CC(C)(C)OC(=O)N1CCN(C(=O)c2[nH]cnc2C(=O)N[C@@H](Cc2ccccc2)C(=O)OCc2ccccc2)CC1 | 0 | 0 | 0 | 0 | 0 | - | - | - | -
COc1ccc(NC(=O)c2ccc3c(=O)n(-c4ccc(OC)cc4OC)c(=S)[nH]c3c2)cc1 | 0 | 24 | 9.1 | 0 | 0 | 0 | 0 | 0 | 0
Cc1cccc(/C=C2\Sc3ccc(C(=O)NCC4CCCO4)cc3N(C)C2=O)c1 (centres undefined) | 0 | 0 | 0 | 0 | 0 | - | - | - | -
COC(=O)[C@]12C[C@H](CC(=O)NCc3ccc(OC)c(OC)c3)C(=O)N(CCc3ccc(OC)c(OC)c3)C1=C[C@H](C(C)C)O[C@@H]2C1CC1 | 0 | 0 | 0 | - | 0 | - | - | - | -
